Results on 38 molecules are retold here after PubChem BioAssay AID720550 (National Center for Advancing Translational Sciences (NCATS), 2013).

Structures are written as SMILES. Records with an inconclusive call do not appear. A number with no mark means an inactive call. The source made the active and inactive calls. Calls follow the shape of the dose curve; as a rule, active = well fitted curve in the direction sought with a large enough effect; inconclusive = small, poorly fitted or top-dose-only effect, or another doubt; inactive = no such curve, though single readings can be large or run the other way.

A short description of the test: qHTS for Inhibitors of Bloom's syndrome helicase (BLM): Thiazole Orange DNA Binding Counterscreen for SAR. The conditions noted are these: fluorescence; Potency: Thiazole orange DNA displacement; series mostly up to 57.1 µM; activity change, negative = displacement: at the top concentration. The essentials: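 Compounds pintool-added to 50 nM unlabeled DNA with 100 nM thiazole orange; fluorescence (ex 480/em 530 nm) read after 15 min at room temperature. Dye displacement flags nonspecific DNA binders; inactivity is the desired outcome.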
In the case of `Cc1cc(NC(=O)Nc2nnc(C3CCCCC3)s2)ccc1F`, the “activity change, negative = displacement” value was 4.58%.

For the molecule `Cc1ccc(-c2nnc(NC(=O)Nc3ccc4ccccc4c3)s2)cc1`, the “activity change, negative = displacement” value is 18.5%.

As for `O=C(Cc1ccc2ccccc2c1)Nc1nnc(-c2ccncc2)s1`, the “activity change, negative = displacement” value was 12.1%.

Consider `O=C(Nc1ccc2c(c1)OCO2)Nc1nnc(-c2ccncc2)s1`, for which the “activity change, negative = displacement” value was -28.2%.

As to `O=C(Nc1ccc(-c2nc3ccccc3[nH]2)cc1)Nc1ccc2occc2c1`, the “activity change, negative = displacement” value was 32.4%.

Regarding `Cc1cc(NC(=O)Nc2cccc(-c3ccncc3)n2)ccc1Cl`, the Potency result is “inactive”.

For the molecule `O=C(Nc1ccc(Cl)c(C(F)(F)F)c1)Nc1nnc(-c2ccncc2)s1`, the “activity change, negative = displacement” value was 13.6%.

Turning to `O=C(Nc1ccc(Cl)c(Cl)c1)Nc1nc(-c2ccncc2)cs1`, the “activity change, negative = displacement” value is 250%.

In the case of `O=C(Nc1nnc(-c2ccncc2)s1)NC12CC3CC(CC(C3)C1)C2`, the “activity change, negative = displacement” value was 91.5%.

For the molecule `O=C(Nc1ccc(Cl)c(Cl)c1)Nc1nnc(-c2ccc(F)cc2)s1`, the “activity change, negative = displacement” value is -18.2%.

On to `COc1ccccc1CNC(=O)Nc1nnc(-c2ccncc2)s1`, for which the “activity change, negative = displacement” value is 1.57%.

With `O=C(Nc1ccc(Cl)c(Cl)c1)Nc1cccc(-c2ccncc2)n1`, the “activity change, negative = displacement” value is -5.13%.

For the molecule `O=C(Nc1ccc(Cl)c([N+](=O)[O-])c1)Nc1nnc(-c2ccncc2)s1`, the Potency is 513 nM (active).

Take `O=C(Nc1ccc2ccccc2c1)Nc1nnc(-c2ccccc2F)s1`: the “activity change, negative = displacement” value is 2.78%.

On to `N#Cc1cc(NC(=O)Nc2nnc(-c3ccncc3)s2)ccc1Br`, for which the “activity change, negative = displacement” value was -29.5%.

Consider `Cc1cc(C)c(-c2nnc(NC(=O)Nc3ccc4ccccc4c3)s2)c(C)c1`, for which the “activity change, negative = displacement” value is 10.1%.

As for `O=C(Nc1ccc2ccccc2c1)Nc1nnc(-c2ccccn2)s1`, the “activity change, negative = displacement” value is -12%.

Regarding `O=C(Cc1nnc(-c2ccncc2)s1)Nc1ccc(F)c(C(F)(F)F)c1`, the “activity change, negative = displacement” value is 52.1%.

On to `O=C(Nc1nnc(-c2ccncc2)s1)Nc1cccc2ccccc12`, for which the “activity change, negative = displacement” value is 1.97%.

In the case of `N#CN/C(=N\c1nnc(-c2ccncc2)s1)Nc1ccc(F)c(C(F)(F)F)c1`, the “activity change, negative = displacement” value is -23.3%.

For `O=C(Nc1ccc(Cl)c(Cl)c1)N1CCN(c2ccncc2)CC1`, the “activity change, negative = displacement” value was 4.41%.

On to `O=C(Nc1ccc2ccccc2c1)Nc1nnc(-c2cccnc2)s1`, for which the “activity change, negative = displacement” value is 7.64%.

On to `O=C(Nc1ccc(F)c(C(F)(F)F)c1)Nc1cccc(-c2ccncc2)n1`, for which the “activity change, negative = displacement” value was 122%.

Consider `O=C(Nc1ccc(-n2cncn2)c(C(F)(F)F)c1)Nc1nnc(-c2ccncc2)s1`, for which the “activity change, negative = displacement” value is 264%.

As to `Cc1cc(NC(=O)Nc2nnc(-c3cccnc3)s2)ccc1Cl`, the Potency entry was “inactive”.

`CC(=O)c1ccc(NC(=O)Nc2nnc(-c3ccncc3)s2)cc1`: the “activity change, negative = displacement” value is -9.66%.

Consider `O=C(Nc1ccc(Cl)c(Cl)c1)Nc1nnc(-c2ccncc2)o1`, for which the “activity change, negative = displacement” value is -2.02%.

Consider `O=C(Nc1ccc(Cl)c(Cl)c1)Nc1nnc(Br)s1`, for which the “activity change, negative = displacement” value was 146%.

For the molecule `N#Cc1cc(NC(=O)Nc2cccc(-c3ccncc3)n2)ccc1Cl`, the “activity change, negative = displacement” value is 7.59%.

`Cc1cc(NC(=O)Nc2nnc(C3CCCCC3)s2)ccc1Br`: the “activity change, negative = displacement” value was 138%.

For `O=C(Nc1ccc(F)c(C(F)(F)F)c1)Nc1nc(-c2ccncc2)cs1`, the “activity change, negative = displacement” value is 96.9%.

Take `S=C(Nc1ccc(Cl)c(Cl)c1)Nc1nnc(-c2ccncc2)o1`: the “activity change, negative = displacement” value is -26.8%.

As to `O=C(NCc1ccc(Cl)c(Cl)c1)Nc1nnc(-c2ccncc2)s1`, the “activity change, negative = displacement” value was 68.9%.

For the molecule `O=C(Nc1ccc2sccc2c1)Nc1nnc(-c2cccnc2)s1`, the “activity change, negative = displacement” value is 8.73%.

Consider `O=C(Nc1ccc(-c2nc3ccccc3[nH]2)cc1)Nc1ccc2c(c1)OCCO2`, for which the “activity change, negative = displacement” value is 2.09%.

In the case of `N/C(=N\c1nnc(-c2ccncc2)s1)Nc1ccc(Cl)c(Cl)c1`, the “activity change, negative = displacement” value was 20.4%.

Consider `CN1CCN(c2nnc(NC(=O)Nc3ccc(Cl)c(Cl)c3)s2)CC1`, for which the “activity change, negative = displacement” value is 24.5%.

In the case of `N#Cc1cc(NC(=O)Nc2nnc(-c3ccncc3)s2)ccc1F`, the “activity change, negative = displacement” value was -16.5%.
